Data published in PubChem BioAssay AID1626 (SRMLSC, 2009).
Screen size: about 220,000 compounds; about 2,000 (0.91%) were called active. Roughly 2% stayed inconclusive and do not appear here. Only a sample is shown. Results with a measured potency or affinity are listed apart. Unmarked numbers belong to inactive results. Rule as the data show it: inconclusive = inhibition above about 80% without an active follow-up result; inactive = below that; test concentration not stated here.

Assay: M. tuberculosis H37Rv growth inhibitors, H37Rv strain (AID 1626);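 also: bacteria incubated seven days before Alamar blue readout; 0% = bacteria only wells and 100% = bacteria with antibiotic wells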
Conditions: hits give high values, concentration not given here

Structure (SMILES) | inhibition [%]
COc1ccc(C2C3=C(CCCC3=O)Nc3n[nH]c(C)c32)cc1OC (stereo unspecified) | -5.11
CCOC(=O)CSc1nnc(CNc2cccc(Cl)c2)n1-c1ccccc1 | 5.48
N#Cc1nc(-c2ccc(OCc3ccccc3)cc2)oc1NCCCn1ccnc1 | 4.85
N#Cc1nc(-c2ccc(OCc3ccc(Cl)cc3)cc2)oc1NCCCn1ccnc1 | -1.04
Cc1cccc(C)c1Nc1nnc(SCc2cn3cccc(C)c3n2)s1 | -7.42
COc1ccc(-c2cc(=Nc3ccc(C)cc3)c3ccccc3o2)cc1 | 12.8
COc1ccc(-c2cc(=Nc3ccccc3)c3cc(C)ccc3o2)cc1 | 17.7
O=C(CNC(=O)c1ccco1)Nc1ccc(S(=O)(=O)N2CCCC2)cc1 | -5.82
Cc1ccc2nc(N(CCCN(C)C)C(=O)CCc3ccccc3)sc2c1 | 9.45
CN(C)CCCN(C(=O)CCc1ccccc1)c1nc2ccc(F)cc2s1 | 7.03
O=C1NC(c2ccccc2)=NC1(NS(=O)(=O)c1ccc(Cl)cc1)C(F)(F)F (stereo unspecified) | 7.08
O=C(c1ccc(Cl)cc1)c1coc2ccc(O)cc12 | -6.06
COc1ccc(OC)c(C(=O)c2coc3ccc(O)cc23)c1 | -1.33
O=C(c1coc2ccc(O)c(CN3CCOCC3)c12)C1CC1 | 4.13
O=C(c1cccs1)c1coc2ccc(O)cc12 | 51
CN1CC(=O)N(CC(=O)Nc2ccc(F)cc2)c2ccccc2C1=O | -5.02
COc1ccc(C(=O)Nn2c(CCC(=O)O)ccc2-c2ccc(C)cc2)cc1OC | -3.08
Cc1cccc(N2CCN(C(=O)N3CCOCC3)CC2)c1C | -3.5
Cc1nn(C)c(C(=O)NNC(=S)NC2CCCCC2)c1Br | 10.2
Cc1ccc(NC(=O)COC(=O)CCNS(=O)(=O)c2ccc(C)c(C)c2)cc1 | -0.05
CCCOc1cc(N(CC)CC)ccc1/C=C(/C#N)c1nc2ccc(C)cc2[nH]1 | 61.6

Structure (SMILES) | inhibition [%]
CCN(CC)c1ccc(/C=C(/C#N)c2nc3ccc(C)cc3[nH]2)c(OC(C)C)c1 | 16.2
FC(F)(F)c1ccc(CN2C[C@@H]3C(c4ccccc4)C4(c5cccnc5)CC3(C4)[C@H]2c2ccccc2)cc1 (stereo partly specified) | 20.3
COc1ccccc1S(=O)(=O)CC(O)COc1ccc(C#N)cc1 (stereo unspecified) | -1.05
Cc1nccn1CC(=O)N/N=C/c1c[nH]c2ccccc12 | 3.79
COC(=O)c1ccc(OC(=O)CCN2c3ccccc3Sc3ccccc32)cc1 | 1.13
O=C(CCN1c2ccccc2Sc2ccccc21)Oc1ccccc1 | 22.8
CSCCC(NC(=O)c1ccccc1)c1nc(-c2ccccc2)no1 (stereo unspecified) | 2.56
CCOc1cc(Br)ccc1S(=O)(=O)N1CCC(C(N)=O)CC1 | -1.13
Cc1cccc(N=Nc2c(C)c(C#N)c(O)[nH]c2=O)c1 | -1.05
CCOC(=O)c1ccc(N=Nc2c(C)c(C#N)c(O)[nH]c2=O)cc1 | 86.6
Cc1ccc(C)c2[nH]c(=O)c(CN(CC3CCCO3)C(=S)NCc3ccco3)cc12 (stereo unspecified) | 1.36
c1ccc(COc2ccc(CNn3cnnc3)cc2)cc1 | -2.39
COc1cccc(-c2nc(Oc3cccc(C)c3C)c3ccccc3n2)c1O | -7.68
Cc1nc(SCC(=O)NCc2ccccc2)c2oc3ccccc3c2n1 | -1.12
CCOC(=O)N1C2=NC(C(=O)OC)=C(C(=O)OC)[C@@H]3N(Cc4ccccc4)c4ccccc4[C@]23C[C@H]1C(=O)OC | -6.13
O=C(c1cn(-c2ccc(Cl)c(Cl)c2)nn1)C1CC1 | 12.8
Cc1ccc(C(=O)c2cn(-c3ccc(F)c(Cl)c3)nn2)cc1 | 0.59
Cc1ccc(-n2cnnn2)cc1Cl | -4.47
CN1CCN(c2ccc(C(=O)c3ccc(F)cc3)cc2)CC1 | 1.19
Cc1c(-n2c(O)c(C3=c4ccccc4=NC3=O)sc2=O)c(=O)n(-c2ccccc2)n1C | 1.59
N/C(=N\OC(=O)c1cc(Cl)ccc1Cl)c1ccncc1 | -3.7

Structure (SMILES) | inhibition [%]
CS(=O)(=O)N(Cc1ccc(Cl)cc1)c1ccc(C(=O)N/N=C/c2cc3ccccc3nc2Cl)cc1 | -6.17
Cc1ccc(-n2nnnc2SCC(=O)Nc2sccc2C#N)cc1 | 0.42
O=C(CN1C(=O)CCC1=O)NCC12CC3CC(CC(C3)C1)C2 | 0.8
Cc1ccc(N/C=C(\C#N)c2ccc(OCCCF)cc2)cc1 | 7.98
CCC(CC)NC(=O)c1cc2c(C)nn(Cc3ccccc3Cl)c2s1 | -6.17
Cc1nc2ccccn2c1C(=O)NCc1cccnc1 | -10.5
O=C(NCc1ccc2c(c1)OCO2)c1cnc2ccccn2c1=O | -8.83
Cc1nn(Cc2ccccc2Cl)c2sc(C(=O)NC(C)(C)C)cc12 | 7.48
CC(C)(C)c1ccc(C(=O)OCCNC(=O)c2c(Cl)nc3ccccn23)cc1 | -10.6
CCNC(=O)c1c(C)nc2ccccn12 | -9.74
COc1ccc(NC(=O)c2c(Cl)nc3ccccn23)cc1 | -0.46
Cc1nc2ccccn2c1C(=O)N/N=C/c1ccc2c(c1)OCO2 | 1.58
COCCn1c(=O)[nH]c2cc(C(=O)NCC3CCCO3)ccc2c1=O (stereo unspecified) | -10.7
COc1cc(C2NC(=O)NC(C)=C2C(C)=O)ccc1O (stereo unspecified) | 5.67
COC(=O)c1ccccc1NC(=O)NCc1cccnc1 | 2.42
CCCC(C)C(=O)Nc1ccc(Cl)cc1Cl (stereo unspecified) | -6.12
Cc1ccc(NC(=O)CC(=O)NCCN2CCOCC2)cc1 | -6.87
CC(=O)c1ccc(OC(C)C)c(CSC(=N)N)c1 | -9.08
COc1ccccc1NS(=O)(=O)c1cccc(NC(=S)NCCN2CCOCC2)c1 | -2.29
